Compounds without any hit were thinned out: in the full panel of roughly 83,000, 20% have a hit.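 Activity criterion: percent growth below 10, measured after cells in 96-well plates were exposed to a single compound concentration for 48 hours.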 Active and inactive are the calls of the source.
Experiments:
Test in all cases: NCI-60 one-dose screen, 48 h (100 = growth as untreated, 0 = no growth, -100 = all killed)
Conditions in all cases: 10 µM unless noted
SR leukemia = system: SR leukemia
RPMI-8226 leukemia = system: RPMI-8226 leukemia
OVCAR-8 ovarian = system: OVCAR-8 ovarian
OVCAR-5 ovarian = system: OVCAR-5 ovarian
OVCAR-4 ovarian = system: OVCAR-4 ovarian
SK-OV-3 ovarian = system: SK-OV-3 ovarian
IGROV1 ovarian = system: IGROV1 ovarian
OVCAR-3 ovarian = system: OVCAR-3 ovarian
HS 578T breast = system: HS 578T breast
NCI/ADR-RES ovarian = system: NCI/ADR-RES ovarian
T-47D breast = system: T-47D breast
BT-549 breast = system: BT-549 breast
MDA-MB-435 melanoma = system: MDA-MB-435 melanoma
SW-620 colon = system: SW-620 colon
MCF7 breast = system: MCF7 breast
HCT-116 colon = system: HCT-116 colon
HCC-2998 colon = system: HCC-2998 colon
KM12 colon = system: KM12 colon

Measured: growth

COC(=O)CCc1c(/C=C2\N=C(c3ccc[nH]3)C=C2OC)[nH]c(C)c1C(=O)OCc1ccccc1
inactive: OVCAR-5 ovarian 34.1% | OVCAR-4 ovarian 31.3% | SK-OV-3 ovarian 21.5% | IGROV1 ovarian 21.7% | HCC-2998 colon 22.8% | KM12 colon 10.6%
active: SR leukemia -17.8% | RPMI-8226 leukemia -32.5% | OVCAR-8 ovarian 7.03% | OVCAR-3 ovarian -31.1% | HS 578T breast -14.7% | NCI/ADR-RES ovarian 9.4% | T-47D breast -2.41% | BT-549 breast 1.79% | MDA-MB-435 melanoma 2.53% | SW-620 colon 3.31% | MCF7 breast 7.6% | HCT-116 colon -9.83%

CCC(=C(c1ccc(OCCN(CC)CC)cc1)c1ccc(OCCN(CC)CC)cc1)c1ccc(Cl)cc1
inactive: SK-OV-3 ovarian 55.4% | BT-549 breast 61.5%
active: SR leukemia -39.7% | RPMI-8226 leukemia -48.5% | OVCAR-8 ovarian -49.8% | OVCAR-5 ovarian -52.8% | OVCAR-4 ovarian -38.9% | IGROV1 ovarian -78.6% | OVCAR-3 ovarian -72.2% | HS 578T breast -44.3% | NCI/ADR-RES ovarian -33.1% | T-47D breast -55.4% | MDA-MB-435 melanoma -92% | SW-620 colon -75.5% | MCF7 breast -73.3% | HCT-116 colon -87.7% | HCC-2998 colon -91% | KM12 colon -82.2%

COc1cc(/C=C2\C(=O)N(CCOc3cc(O)c4c(=O)cc(-c5ccccc5)oc4c3)c3ccccc32)cc(OC)c1O
active: MDA-MB-435 melanoma -40.2%
inactive: SR leukemia 39% | RPMI-8226 leukemia 84.1% | OVCAR-8 ovarian 69.9% | OVCAR-5 ovarian 103% | OVCAR-4 ovarian 82.3% | SK-OV-3 ovarian 92.2% | IGROV1 ovarian 74.4% | OVCAR-3 ovarian 55% | HS 578T breast 45.5% | NCI/ADR-RES ovarian 47.5% | T-47D breast 65.4% | BT-549 breast 51% | SW-620 colon 22.2% | MCF7 breast 31% | HCT-116 colon 28.2% | HCC-2998 colon 80% | KM12 colon 51.2%

COC12C=C/C(=C(/C(=O)OCc3ccccn3)C(=O)CCCCCCCCC3(OC)C=C/C(=C(/C(=O)OCc4ccccn4)C(=O)CCCCCCCC1)O3)O2
active: SR leukemia -9.81% | RPMI-8226 leukemia -14.8% | IGROV1 ovarian -39.1% | OVCAR-3 ovarian -36.3% | NCI/ADR-RES ovarian 7.96% | BT-549 breast -26.9% | MDA-MB-435 melanoma -23.6% | SW-620 colon 8.34% | MCF7 breast -0.915% | HCT-116 colon -59.7% | HCC-2998 colon -82.6% | KM12 colon -76.2%
inactive: OVCAR-8 ovarian 16.8% | OVCAR-5 ovarian 34.9% | OVCAR-4 ovarian 28.8% | SK-OV-3 ovarian 46.3% | HS 578T breast 49.7% | T-47D breast 18.5%

COc1ccc(C(=O)/C=C/Nc2cc(-c3ccccc3)nn2-c2ccccc2)cc1
inactive: SR leukemia 99.3% | RPMI-8226 leukemia 94.9% | OVCAR-8 ovarian 95.9% | OVCAR-5 ovarian 94.2% | OVCAR-4 ovarian 98.7% | SK-OV-3 ovarian 97.6% | IGROV1 ovarian 97.8% | OVCAR-3 ovarian 109% | HS 578T breast 107% | NCI/ADR-RES ovarian 93.2% | T-47D breast 82% | BT-549 breast 103% | MDA-MB-435 melanoma 99.2% | SW-620 colon 84.2% | MCF7 breast 87.9% | HCT-116 colon 85.9% | HCC-2998 colon 99.4% | KM12 colon 99.9%

CN(C)C(=O)OCc1ccc2c(Cl)cc(Cl)c(O)c2n1
inactive: SR leukemia 34.3% | RPMI-8226 leukemia 34.7% | OVCAR-8 ovarian 22.6% | OVCAR-5 ovarian 77.4% | OVCAR-4 ovarian 20.8% | SK-OV-3 ovarian 50.1% | IGROV1 ovarian 40.9% | OVCAR-3 ovarian 30.6% | HS 578T breast 71.8% | NCI/ADR-RES ovarian 14.8% | T-47D breast 37.8% | BT-549 breast 60.3% | MDA-MB-435 melanoma 31.2% | SW-620 colon 25.7% | MCF7 breast 32.4% | HCT-116 colon 31.6% | HCC-2998 colon 61.8% | KM12 colon 35.4%

CN1CCN(Cc2ccc(NC(=O)c3cncc(C#Cc4c(N)ncc5ccccc45)c3)cc2C(F)(F)F)CC1
inactive: BT-549 breast 14.6%
active: SR leukemia -42.6% | RPMI-8226 leukemia -38% | OVCAR-8 ovarian -62.3% | OVCAR-5 ovarian -22.2% | OVCAR-4 ovarian -55.1% | SK-OV-3 ovarian 8.37% | IGROV1 ovarian -62% | OVCAR-3 ovarian -78.4% | HS 578T breast -31.5% | NCI/ADR-RES ovarian -24.5% | T-47D breast -64.5% | MDA-MB-435 melanoma -90.3% | SW-620 colon -71.3% | MCF7 breast -70.8% | HCT-116 colon -96.5% | HCC-2998 colon -60.7% | KM12 colon -65.2%

COc1ccc(NC(=O)c2sc3nc(C)c(C(=O)c4ccccc4)cc3c2N)cc1
inactive: SR leukemia 81.2% | RPMI-8226 leukemia 101% | OVCAR-8 ovarian 101% | OVCAR-5 ovarian 82.8% | OVCAR-4 ovarian 91.1% | SK-OV-3 ovarian 92.6% | IGROV1 ovarian 101% | OVCAR-3 ovarian 103% | HS 578T breast 83.5% | NCI/ADR-RES ovarian 108% | T-47D breast 91% | BT-549 breast 113% | MDA-MB-435 melanoma 98% | SW-620 colon 90.9% | MCF7 breast 88.8% | HCT-116 colon 108% | HCC-2998 colon 103% | KM12 colon 95.3%

O=C1c2ccccc2C(=O)c2cc(Cn3c[n+](Cc4ccc5ccccc5c4)c4ccccc43)ccc21
inactive: SR leukemia 38.1% | OVCAR-8 ovarian 41.4% | OVCAR-5 ovarian 59.3% | OVCAR-4 ovarian 47.2% | SK-OV-3 ovarian 83.2% | OVCAR-3 ovarian 34.9% | HS 578T breast 62.2% | NCI/ADR-RES ovarian 91.1% | T-47D breast 41.2% | BT-549 breast 47% | MDA-MB-435 melanoma 38.4% | SW-620 colon 64.4% | MCF7 breast 39.9% | HCT-116 colon 41.2% | HCC-2998 colon 46.2% | KM12 colon 25.5%
active: RPMI-8226 leukemia 2.45% | IGROV1 ovarian 3.66%

CC(=O)O[C@H]1C[C@@]2(C)[C@@H](C[C@@H](O)[C@H]3[C@@]4(C)CC[C@H](N5CCCC5)[C@@H](C)[C@@H]4CC[C@@]32C)/C1=C(\CCC=C(C)C)C(=O)O
inactive: SR leukemia 24% | RPMI-8226 leukemia 88.1% | OVCAR-8 ovarian 102% | OVCAR-5 ovarian 102% | OVCAR-4 ovarian 101% | SK-OV-3 ovarian 100% | IGROV1 ovarian 105% | OVCAR-3 ovarian 101% | HS 578T breast 95.3% | NCI/ADR-RES ovarian 95.1% | T-47D breast 103% | BT-549 breast 101% | MDA-MB-435 melanoma 99.7% | SW-620 colon 96.2% | MCF7 breast 90.7% | HCT-116 colon 99.9% | HCC-2998 colon 104% | KM12 colon 102%
